Among the test systems are NCI-H23 lung; NCI-H226 lung; NCI-H322M lung; HOP-62 NSCLC; NCI-H460 lung; HOP-92 NSCLC; NCI-H522 lung; A549/ATCC NSCLC; 786-0 renal; COLO 205 colon; DU-145 prostate; K-562 leukemia; MALME-3M melanoma; MDA-MB-231 breast; RXF 393 renal; SF-268 CNS; SF-295 CNS; SF-539 CNS; UACC-257 melanoma; M14 melanoma.
Holding throughout (assay): NCI-60 one-dose screen, 48 h (100 = growth as untreated, 0 = no growth, -100 = all killed)
What all share (conditions): 10 µM unless noted

This is part of a sample that, as a whole, favours compounds with a hit. Of some 83,000 tested, about 20% had one in any assay.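 For each line, cells grew in 96-well plates with the test compound present at a single concentration for 48 hours.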 Active and inactive are the calls of the source. The calls were made as follows: active = growth percent below 10; inactive = the rest.

Take `COc1cc(C2CC(c3cc(OC)c(OC)c(OC)c3)=Nc3c(N)nc(N)nc3N2)ccc1Oc1nc(Nc2ccc(F)cc2)nc(N(C)C)n1` (stereo not given): the growth was 89.8% (inactive) in the experiment on NCI-H23 lung; 106% (inactive) in the experiment on NCI-H226 lung; 94.4% (inactive) with NCI-H322M lung; 99.9% (inactive) in the experiment with HOP-62 NSCLC; 42.8% (inactive) in the experiment with NCI-H460 lung; 38.1% (inactive) with HOP-92 NSCLC. Also, the growth in the experiment with NCI-H522 lung was 56.8% (inactive); in the experiment on A549/ATCC NSCLC it was 52.9% (inactive); in the experiment with 786-0 renal, 36.6% (inactive); in the experiment with COLO 205 colon, 73.9% (inactive); with DU-145 prostate it was 70.7% (inactive); in the experiment with K-562 leukemia, 15.1% (inactive). Moreover, the growth in the experiment on MALME-3M melanoma was 78.6% (inactive); with MDA-MB-231 breast it was 24.6% (inactive); in the experiment on RXF 393 renal, 26.5% (inactive); in the experiment on SF-268 CNS it was 63.5% (inactive); in the experiment with SF-295 CNS, 61.3% (inactive); in the experiment with SF-539 CNS it was 62% (inactive). Moreover, the growth is 58.9% (inactive) with UACC-257 melanoma and 66.5% (inactive) in the experiment with M14 melanoma.

On to `Cc1nn(-c2ccccc2)c2nc(C)n(C(=O)N/N=C/c3ccccc3)c(=O)c12`, for which the growth in the experiment on NCI-H23 lung was 99.7% (inactive); in the experiment with NCI-H226 lung it was 87.5% (inactive); in the experiment with NCI-H322M lung, 103% (inactive); in the experiment on HOP-62 NSCLC, 102% (inactive); in the experiment on NCI-H460 lung, 106% (inactive); in the experiment on HOP-92 NSCLC, 99.4% (inactive). Also, the growth with NCI-H522 lung was 97.9% (inactive); in the experiment on A549/ATCC NSCLC it was 101% (inactive); in the experiment with 786-0 renal it was 97.1% (inactive); in the experiment with COLO 205 colon, 118% (inactive); in the experiment on DU-145 prostate it was 114% (inactive); in the experiment with K-562 leukemia, 95.6% (inactive). Besides, the growth is 91.5% (inactive) in the experiment on MALME-3M melanoma; 91.8% (inactive) in the experiment on MDA-MB-231 breast; 111% (inactive) in the experiment on RXF 393 renal; 104% (inactive) in the experiment with SF-268 CNS; 94.9% (inactive) in the experiment with SF-295 CNS; 93.8% (inactive) with SF-539 CNS. Further, the results for the growth in the experiment with UACC-257 melanoma and in the experiment on M14 melanoma were 106% (inactive) and 98.5% (inactive), respectively.

On to `O=C(N/N=C/c1ccc(Cl)o1)c1[nH]c2ccc(Br)cc2c1-c1ccccc1`, for which the growth was -29.7% (active) in the experiment with NCI-H23 lung; -42.1% (active) with NCI-H226 lung; 26.3% (inactive) in the experiment on NCI-H322M lung; -48.3% (active) in the experiment on HOP-62 NSCLC; -70.8% (active) in the experiment on NCI-H460 lung; 9.01% (active) with HOP-92 NSCLC. Besides, the growth in the experiment on NCI-H522 lung is -59.8% (active); with A549/ATCC NSCLC it was -23.2% (active); in the experiment on 786-0 renal, -57.7% (active); in the experiment with COLO 205 colon, -39.9% (active); in the experiment on DU-145 prostate, -49.1% (active); with K-562 leukemia, 8.31% (active). In addition, the growth in the experiment with MALME-3M melanoma is 2.82% (active); in the experiment with MDA-MB-231 breast, -69.9% (active); with RXF 393 renal, -62.6% (active); in the experiment on SF-268 CNS it was 3.21% (active); with SF-295 CNS, -19.3% (active); in the experiment with SF-539 CNS, -97.2% (active). The growth in the experiment on UACC-257 melanoma is 17% (inactive); in the experiment on M14 melanoma, -3.48% (active).

As for `Cc1ccc(C(C(=O)NC2CCCCC2)N(Cc2ccccc2Cl)C(=O)c2ccc(CN3CCOCC3)o2)o1` (stereo not given), the growth was 93.8% (inactive) in the experiment on NCI-H23 lung; 101% (inactive) with NCI-H226 lung; 105% (inactive) in the experiment on NCI-H322M lung; 107% (inactive) with HOP-62 NSCLC; 99.9% (inactive) with NCI-H460 lung; 91.3% (inactive) in the experiment with HOP-92 NSCLC. Further, the growth was 78.7% (inactive) in the experiment with NCI-H522 lung; 98.5% (inactive) with A549/ATCC NSCLC; 82.8% (inactive) with 786-0 renal; 121% (inactive) with COLO 205 colon; 101% (inactive) with DU-145 prostate; 81.6% (inactive) with K-562 leukemia. For the same molecule, the growth was 109% (inactive) in the experiment with MALME-3M melanoma; 85.5% (inactive) with MDA-MB-231 breast; 93.4% (inactive) with RXF 393 renal; 83.5% (inactive) in the experiment on SF-268 CNS; 91.8% (inactive) with SF-295 CNS; 99.4% (inactive) in the experiment on SF-539 CNS. The results for the growth in the experiment on UACC-257 melanoma and with M14 melanoma were 103% (inactive) and 98.6% (inactive), respectively.

For `C[C@@H]1CN(c2ccc3ncc(C#Cc4cncc(C(=O)Nc5ccc(CN6CCN(C)CC6)c(C(F)(F)F)c5)c4)n3n2)C[C@@H](C)O1`, the growth was -87.5% (active) with NCI-H23 lung; -86.3% (active) in the experiment with NCI-H226 lung; -78.9% (active) in the experiment on NCI-H322M lung; -59.8% (active) with HOP-62 NSCLC; -80% (active) with NCI-H460 lung; -87.7% (active) with HOP-92 NSCLC. Also, the growth in the experiment with NCI-H522 lung was -73.3% (active); in the experiment on A549/ATCC NSCLC it was -59% (active); in the experiment on 786-0 renal, -95.9% (active); in the experiment on COLO 205 colon it was -77.7% (active); in the experiment with DU-145 prostate, -85.7% (active); in the experiment on K-562 leukemia, -28.1% (active). Moreover, the growth in the experiment with MALME-3M melanoma was -97.5% (active); with MDA-MB-231 breast, -93.1% (active); with RXF 393 renal, -96.1% (active); in the experiment on SF-268 CNS, -56.2% (active); in the experiment with SF-295 CNS, -100% (active); in the experiment on SF-539 CNS, -100% (active). The growth with UACC-257 melanoma was -86.6% (active); with M14 melanoma it was -94% (active).

As for `O=C(CSc1nc2sc3c(c2c(=O)n1-c1ccc(Cl)cc1)CCCC3)NNC(=O)c1ccc(F)cc1`, the growth is 73.7% (inactive) in the experiment with NCI-H23 lung; 62.7% (inactive) in the experiment on NCI-H226 lung; 73.8% (inactive) with NCI-H322M lung; 23.7% (inactive) in the experiment on HOP-62 NSCLC; 88.6% (inactive) in the experiment with NCI-H460 lung; 69.2% (inactive) in the experiment with HOP-92 NSCLC. Besides, the growth in the experiment on NCI-H522 lung is 77.3% (inactive); with A549/ATCC NSCLC, 94.2% (inactive); in the experiment on 786-0 renal it was 96.8% (inactive); in the experiment with COLO 205 colon, 125% (inactive); with DU-145 prostate it was 109% (inactive); in the experiment with K-562 leukemia, 72.3% (inactive). The growth is 80.5% (inactive) in the experiment on MALME-3M melanoma; 28.8% (inactive) in the experiment on MDA-MB-231 breast; 89.7% (inactive) in the experiment with RXF 393 renal; 95.9% (inactive) in the experiment with SF-268 CNS; 90.4% (inactive) in the experiment with SF-295 CNS; -28.4% (active) with SF-539 CNS. Further, the figures for the growth in the experiment on UACC-257 melanoma and in the experiment on M14 melanoma were 106% (inactive) and 80.6% (inactive), respectively.

Regarding `CN1CCN(C(=O)Oc2cc3c(c4ccccc24)[C@H](CCl)CN3C(=O)c2cc3cc(OCCCN4CCC4)ccc3[nH]2)[C@H]2CSSC[C@H]21`, the growth with NCI-H23 lung was -65% (active); in the experiment on NCI-H226 lung, -14.5% (active); in the experiment on NCI-H322M lung it was -13.1% (active); with HOP-62 NSCLC it was -37.8% (active); in the experiment with NCI-H460 lung, 0.951% (active); in the experiment with HOP-92 NSCLC it was -18.8% (active). The growth with NCI-H522 lung is -54.8% (active); in the experiment on A549/ATCC NSCLC, 4% (active); in the experiment on 786-0 renal it was -8.82% (active); with COLO 205 colon it was -81.5% (active); in the experiment with DU-145 prostate it was -3.53% (active); in the experiment on K-562 leukemia, 3.04% (active). Further, the growth with MALME-3M melanoma was -64.8% (active); with MDA-MB-231 breast, -14.8% (active); in the experiment with RXF 393 renal it was -78.8% (active); in the experiment with SF-268 CNS it was -9.36% (active); with SF-295 CNS it was -6.36% (active); in the experiment on SF-539 CNS, -75.2% (active). The growth is -15.6% (active) with UACC-257 melanoma and -75.2% (active) in the experiment with M14 melanoma.

In the case of `C#CCCCNCCNc1ccnc2cc(Cl)ccc12`, the growth was 72.7% (inactive) with NCI-H23 lung; 70.7% (inactive) in the experiment with NCI-H226 lung; 92% (inactive) with NCI-H322M lung; 79.1% (inactive) in the experiment with HOP-62 NSCLC; 83.2% (inactive) in the experiment with NCI-H460 lung; 53.4% (inactive) in the experiment with HOP-92 NSCLC. For the same molecule, the growth with NCI-H522 lung was 41.1% (inactive); in the experiment with A549/ATCC NSCLC, 84.3% (inactive); with 786-0 renal, 58.8% (inactive); in the experiment with COLO 205 colon it was 10.7% (inactive); with DU-145 prostate, 74.5% (inactive); in the experiment with K-562 leukemia it was 19.9% (inactive). Further, the growth is 88.8% (inactive) in the experiment on MALME-3M melanoma; 66.3% (inactive) with MDA-MB-231 breast; 36.2% (inactive) in the experiment with RXF 393 renal; 87.7% (inactive) in the experiment with SF-268 CNS; 48.2% (inactive) in the experiment with SF-295 CNS; -13.9% (active) with SF-539 CNS. The growth in the experiment with UACC-257 melanoma is 0.503% (active); with M14 melanoma, 61.3% (inactive).

The values are drawn from PubChem BioAssay (NCI).
